For 106 compounds, INHIBITION results are on record in ChEMBL document CHEMBL4513216, “Probing the Open Global Health Chemical Diversity Library for Multistage-Active Starting Points for Next-Generation Antimalarials” (ACS Infect Dis, 2020).

The campaign covered roughly 69,000 compounds. About 8,600 (12%) showed an effect of 50% or more. The sample as a whole holds a higher share of strong results than the screen did.

This experiment has as its system Plasmodium berghei. The experiment in a line: Screen against P. berghei liver stage (PbLuc), transformed with Luciferase, at 10uM. It counts as functional, HepG2. Conditions: tested at 10 uM.
As for `Cc1nn(CN(CC2CCOC2)C2CC2)c(=O)c2ccccc12` (stereo unspecified), the INHIBITION is on record as 8.86%.

For the compound `CCNC(=O)C1CCN(c2cc(-c3ccccc3F)nc3ccnn23)C1` (stereo unspecified), the INHIBITION came to 53.3%. Next, `COCC(=O)N1CCc2ccccc2C12CCNCC2`: 40.5%; `CCc1nc2c(s1)C(N(C)C(C)=O)CCC2` (stereo unspecified): 6.33%; `Cc1occc1C(=O)N1CCOCC2(CCN(C3CCOCC3)C2)C1` (stereo unspecified): 43.9%.

On to `CCc1ocnc1C(=O)N1CCOC(CCCC(C)C)C1` (stereo unspecified), for which the INHIBITION is listed as 12.8%.

For `Cc1ccc(OCCC(=O)NC(C)c2ccncc2)cc1` (stereo unspecified), the INHIBITION stood at 41.6%. Next, `CC(C)c1cc(C(=O)NCCN2CCCCC2CO)on1` (stereo unspecified): 15%; `O=C(O)Cn1ccc2c(Cl)cccc21`: 19.3%; `Cc1occc1C(=O)N1CCC2(CCN(Cc3ccccn3)C2=O)C1` (stereo unspecified): 65.7%. Next, `Cc1nn(C)c(C)c1-c1cncc(C2CCN(S(C)(=O)=O)CC2)n1`: 34.7%; `CCC(CNC1CCN(C(=O)N(C)C)CC1)Oc1ccccc1C` (stereo unspecified): 18.2%. Consider `CSCCc1c(-c2ccccc2)ncn1CCNc1cccnc1`, for which the INHIBITION is reported as 63.6%. Take `CN1CC(=O)N(c2cnn(C)c2)CC12CCN(Cc1cccs1)C2` (stereo unspecified): the INHIBITION stood at 7.31%. As for `COc1c(Br)c(C(=O)NC2CCCC2)nn1C`, the INHIBITION came to 71.4%. For `Cc1nn(-c2ccc(C(=O)O)cc2)c2c1C(CC(C)C)SCC(=O)N2` (stereo unspecified), the INHIBITION is given as 10.6%. For `Cc1nc(C2CCCN2CCS(C)(=O)=O)no1` (stereo unspecified), the INHIBITION worked out at 26.55%. Under `CCN(CC)c1ncnc2c1CCN(C(=O)Cc1ccccn1)CC2` stands -49.6%; under `O=C(O)c1ncccc1N1CCCCC1`, 6.83%; under `Cc1cc(N2CCC(O)(CN(C)C(=O)CCCN)C2)c2cnccc2n1` (stereo unspecified), -16.8%. Under `Cc1nnc(N2CC[C@H]3C[C@@H](C(=O)NC4CCCC4)O[C@H]3C2)s1` stands 61.4%; under `Cc1ccccc1C(=O)N1C[C@@H]2CCN(c3cccnc3)C[C@@H]2C1`, 68.4%. `O=C(CCc1ccsc1)Nc1cnccc1O`: the INHIBITION stood at -3.43%. Take `Cn1c(N2CCOCC2)nc2cc(C(=O)NCc3cccnc3)ccc21`: the INHIBITION is on record as 48.2%.

Consider `CC(C)COCCNC1CCN(c2ccccn2)CC1`, for which the INHIBITION was 41.4%. Under `CCOc1ccc(C#N)cc1NCc1cc(C)on1` stands 51.7%; under `CC(C1CCN(Cc2ccc(OC(F)F)cc2)CC1)N1CCOCC1` (stereo unspecified), 33.7%; under `CC(=O)N1CC[C@H]2OCC[C@@H](C(=O)NCc3ccco3)[C@@H]2C1`, 18.3%. Next, `Cc1nn(CN(Cc2ccsc2)C2CC2)c(=O)c2noc(C)c12`: 63.8%; `O=C1COC2(CCN(Cc3ccncc3)CC2)CN1c1ccccc1`: -27.4%; `CC(CN(C)C(=O)c1cn(C)nc1-c1ccc(F)cc1F)C(=O)O` (stereo unspecified): 24.4%. Next, `COCCCNC(=O)c1c(-n2cnnn2)sc2c1CCC2`: 30.8%; `CC(=O)N1CCC(N2CCOC(CC3CCCCC3)C2)CC1` (stereo unspecified): 35.2%.

On to `CNC(=O)COC(=O)c1cccc(-n2ccc(C(F)(F)F)n2)c1`, for which the INHIBITION came out at 40.6%. Next, `Cc1occc1C(=O)N1CCCS1(=O)=O`: 35.7%; `CCCN1CCC(CC(=O)N[C@H](C(=O)O)c2cccc(F)c2F)CC1`: 53%; `CN(C)CC(=O)N1CCOC2(CCCN(c3ncccc3F)C2)C1` (stereo unspecified): 21.8%. With `Cc1cnn(CCNCc2csc(-c3ccco3)n2)c1`, the INHIBITION came out at -4.9%.

Turning to `CCN(Cc1ccccc1)C(=O)CN1CCCCC1Cn1cncn1` (stereo unspecified), the INHIBITION was 38.5%. `CN1CCC/C1=N\S(=O)(=O)c1ccc(NC(=O)c2ccc(F)cc2)cc1`: the INHIBITION is recorded as 41.4%.

As for `CCCNC(=O)c1cc2c(c3ccccc3n2C)n1C(=O)N(C)C`, the INHIBITION is on record as 26.2%. Under `COc1ccc(-c2ccncc2)cc1CNC1CCCC1` stands 51.7%; under `CCSCCC(=O)Nc1ncn(Cc2cccnc2)n1`, -11.1%. Under `CC(C)c1noc(OCc2cccc(C#N)c2)n1` stands 46.1%; under `C1CCC(c2nnc3sc(C4CCCO4)nn23)C1` (stereo unspecified), 49.4%; under `Cc1occc1C(=O)N1CCC2(CC1)CN(Cc1nccs1)CCO2`, 30.3%. Under `CC(NCC1CCS(=O)(=O)CC1)c1cccc(OC(F)F)c1` (stereo unspecified) stands 2.97%. With `Cc1noc(-c2ccc(N(C)Cc3ccncn3)nc2)n1`, the INHIBITION was 26.4%. Take `Cc1nc2cc(NC(=O)Cn3ncc(N4CCCC4)cc3=O)ccc2s1`: the INHIBITION is listed as 41.2%. With `CCc1nc(CN(C(C)=O)C2CCN(CCc3cccs3)C2)no1` (stereo unspecified), the INHIBITION is on record as 36.1%. For the compound `Cc1c(NC(=O)c2noc3c2CCCC3)cnn1C`, the INHIBITION was 10%. Next, `Cn1cc(CN2CCC3(CC2)CCN(C(=O)c2cscn2)CC3)cn1`: 34.4%; `CS(=O)(=O)N1CCc2ccc(C(=O)N3CCn4ncnc4C3)cc21`: -4.68%. Consider `O=C(c1ncccn1)N1CCC[C@]2(C[C@@H](Oc3ncccc3F)CO2)C1`, for which the INHIBITION is reported as -2.17%. For the compound `O[C@@H]1CC(CNCC2CCCC2)(COc2cccnc2)C[C@@H]1O` (stereo partly specified), the INHIBITION is on record as -23.9%. Under `CCOC(C)c1noc(CN2CCN(c3nnc(C)s3)CC2)n1` (stereo unspecified) stands 65.8%; under `COc1ccc(CN2CCC(CO)(Cc3ccc(Cl)cc3)CC2)c(O)c1`, 31.6%; under `CC(C)c1nnc(CCC(=O)N2CCCC(c3cnccn3)C2)o1` (stereo unspecified), 26.7%. Next, `CCC(=O)Nc1cccc(OCC(=O)N2CC=CC2C(C)C)c1` (stereo unspecified): -16.6%; `Cc1nc(NC(=O)N(C)Cc2ccoc2)nn1C`: -10.9%.

As for `Cc1nccc(C(=O)N2CCOC(c3nc(C(C)C)n[nH]3)C2)n1` (stereo unspecified), the INHIBITION was -65.3%.

In the case of `Cc1[nH]ncc1CCCNC(=O)N1CCCC(c2nncn2C)C1` (stereo unspecified), the INHIBITION is reported as -29.8%. On to `CCC(C)(C)C(=O)Nc1ccc2ccn(CC(=O)NC)c2c1`, for which the INHIBITION was -3.47%. Under `Cc1cnn(CC(C)NCc2nc(-c3cccnc3)no2)c1` (stereo unspecified) stands 15.1%.

Consider `Cc1ccccc1NC(=O)NCC(C)(O)c1cccs1` (stereo unspecified), for which the INHIBITION is recorded as 48.8%. Regarding `Cn1ncc(N2CCC(CNC(=O)[C@@H](N)C3CCCCC3)CC2)cc1=O`, the INHIBITION is given as 8.53%. Next, `CN(C)c1ccccc1CN1CCCC(N2CCCC2=O)C1` (stereo unspecified): 51.7%; `CN(C)C(=O)C1OC2(CCN(c3ncc(F)cn3)CC2)c2ccccc21` (stereo unspecified): 49.3%. Next, `Cc1cnc2n(c1=O)CC(C(=O)NCc1ccccc1Cl)CS2` (stereo unspecified): 65.9%; `Cc1c(Br)cnn1C(C)C(=O)Nc1nncs1` (stereo unspecified): 39.9%.

In the case of `CCc1cc(C(=O)N2CCCC(c3[nH]ncc3S(C)(=O)=O)C2)no1` (stereo unspecified), the INHIBITION came out at 24.8%. For `CCCN1CCN(C(=O)c2ccc(Cl)cn2)[C@H]2CS(=O)(=O)C[C@H]21`, the INHIBITION is on record as 37.6%.

As to `CCCc1noc(-c2ccc(-n3ncc(C(=O)O)c3C)nc2)n1`, the INHIBITION is given as 7.92%. Next, `Cn1c(C2CC2)nc2c1CCN(CC(=O)Nc1ccncc1)C2`: -31.5%; `CO[C@H]1CCN(C(=O)c2cc(C)on2)C[C@@H]1Cc1ccccc1`: 2.58%. Next, `FC1(F)CCN(Cc2ccccn2)CC12CCN(c1cnccn1)C2` (stereo unspecified): 34%; `Cc1nc(CN2CCN(C(=O)CCc3cccnc3)CC2)no1`: 65.2%.

With `Cc1cnn(CC2CCCCN2Cc2nc(C)c3ccccc3n2)c1` (stereo unspecified), the INHIBITION came to 36.1%. For the compound `Cn1cc(CN2CC[C@H]3O[C@@H](C(=O)NC4CC4)CC[C@H]32)cn1`, the INHIBITION is 62.4%. As for `CCc1nc(C)c(CN2CCOC(Cc3ccccc3Cl)C2)[nH]1` (stereo unspecified), the INHIBITION is 24.2%. On to `COC(=O)CCCC(=O)N1CCC(CO)(CCc2ccccc2)CC1`, for which the INHIBITION came to 30.7%.

In the case of `O=C(CNC(=O)c1ccc(Cl)cc1)Nc1nccs1`, the INHIBITION turned out to be 14.5%. As to `O=C(CCCn1ccnc1)NC1CCCN(c2ccccc2Cl)C1` (stereo unspecified), the INHIBITION is 88%.

Regarding `CN(Cc1ccccc1)C(=O)Cn1nc(N2CCOCC2)ccc1=O`, the INHIBITION is -28.7%. For the compound `CC(=O)c1ccc(-n2c(C)cn(CCS(C)(=O)=O)c2=O)cc1`, the INHIBITION worked out at 55.6%. Next, `CC1CN(C)CCN1CC(=O)NCCOc1ccc(Cl)cc1` (stereo unspecified): 35.95%. With `c1c[nH]c(CN2CCCC(Cc3ccc(NC4CCCC4)nn3)C2)n1` (stereo unspecified), the INHIBITION is on record as -3.02%. `COc1cccc(-c2nc(C)c(C(=O)N[C@@H](CC(C)C)C(=O)O)s2)c1`: the INHIBITION stood at -95.4%. Under `CCC(=O)Nc1ccc2c(c1)C1(CCOCC1)CN2CCOC` stands 55.7%; under `Cn1ncc2c1CCCC2NCc1cccc(F)c1` (stereo unspecified), 4.71%. Next, `CCn1cc2c(n1)CN(CC1CC1)CC2COCC1CC1` (stereo unspecified): 19.3%. Next, `O=C(NCc1ccco1)c1[nH]nc2c1CS(=O)(=O)CC2`: 48.2%. `CSCCC(=O)N[C@H]1CC[C@H](Nc2nccc(-c3ccncc3)n2)C1`: the INHIBITION is 0.923%.

Consider `CC(=O)Nc1cc(Br)cnc1OCC(F)(F)F`, for which the INHIBITION was 30.3%.

As to `CCc1nc(CN2CCCC(NCc3nc(C)c(C)o3)C2)no1` (stereo unspecified), the INHIBITION is reported as -2.19%. Under `CN1CCc2cc(C(CNS(=O)(=O)c3cccs3)N3CCCC3)ccc21` (stereo unspecified) stands 20.5%; under `CN(C)c1ccc(NC(=O)C2CN(Cc3ccccc3)CCO2)cn1` (stereo unspecified), 52.6%. Regarding `O=S(=O)(NCc1ccccc1Cn1cncn1)N1CCCCCC1`, the INHIBITION is reported as 34.7%. Next, `CN(Cc1ccc(F)c(F)c1)C(=O)CCc1nc(-c2nnc[nH]2)no1`: 55.4%. Turning to `COc1c(CNCc2cccnc2N2CCN(C)CC2)c(C)nn1C`, the INHIBITION is recorded as 51.3%. Next, `CN1CCN(CCOc2ccc(NC(=O)c3ccoc3)cc2)CC1`: -6.99%; `COc1ccc(-c2cnc(N)nc2C2CCCNC2)cc1` (stereo unspecified): 23.9%.

For the compound `CNC(=O)[C@@H](c1ccccc1)N1CCC[C@H]1C(=O)NCc1cccnc1`, the INHIBITION is on record as -1.12%. With `O=C(CCC1CCCN(C(=O)CCc2ccc(F)c(F)c2)C1)NC1CC1` (stereo unspecified), the INHIBITION amounted to 75.4%.

Regarding `O=C(O)c1cc(-c2cccs2)nc2c(Cl)cnn12`, the INHIBITION is on record as 47.1%. Next, `CS(=O)(=O)N1Cc2ccccc2CC2(CCN(Cc3ccccn3)C2)C1` (stereo unspecified): 40%.
